Measured values taken from PubChem BioAssay (Tox21).
Records with an inconclusive call do not appear. The source made the active and inactive calls. Unless noted, calls come from the whole dose curve; as a rule, active = well fitted curve in the direction sought with a large enough effect in the repeat runs; inconclusive = weak or mixed curves; inactive = no such curve, though single readings can be large; an effect the other way counts as inactive or inconclusive.

What was measured:
[1] = qHTS assay for small molecule agonists of the p53 signaling pathway (AID 651631; calls by dose curve; note: nearly all actives have a fitted effect of over 15% in size)
How it was run: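 Readout was fluorescence from the LiveBLAzer FRET substrate, applied for 2 h at room temperature after 16 h compound exposure at 37 °C. Cells were the p53RE-bla HCT-116 line, with beta-lactamase driven by p53 response elements.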

[2] = qHTS assay for small molecules that induce genotoxicity in human embryonic kidney cells expressing luciferase-tagged ATAD5 (AID 651632); note: nearly all actives have a fitted effect of over 15% in size
How it was run: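 Cells were seeded at 2,000 per well, dosed with compound, and incubated 16 hr at 37C in 5% CO2. Luciferase activity was then quantified after a 30 min room-temperature incubation with Amplite.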

[3] = qHTS assay for small molecule agonists of the p53 signaling pathway - cell viability (AID 651633; calls by dose curve; note: series mostly up to about 83 µM; nearly all actives have a fitted effect of over 30% in size)
How it was run: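 Viability counter-read: CellTiter-Glo luminescence (30 min, room temperature) in the same p53RE-bla plates. These plates had been exposed to compounds for 16 h at 37 C.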

[4] = qHTS assay for small molecules that induce genotoxicity in human embryonic kidney cells expressing luciferase-tagged ATAD5 - cell viability (AID 651634; calls by dose curve; note: nearly all actives have a fitted effect of over 25% in size)
How it was run: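 Cells (HEK293T, luciferase-tagged ATAD5) are seeded at 2,000 per well, dosed with compound or DMSO vehicle, and incubated 15.5 hr at 37C and 5% CO2. CellTiter-Fluor is added for 30 min before fluorescence is measured.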

[5] = qHTS assay for small molecule disruptors of the mitochondrial membrane potential - cell viability (AID 720634; calls by dose curve;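 note: human HepG2 liver cancer cells; series mostly up to about 83 µM; nearly all actives have a fitted effect of over 20% in size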)
How it was run: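 Cytotoxicity was measured by ATP quantitation in HepG2 wells that had first been treated with compound for 1 hr and stained with m-MPI dye; CellTiter-Glo incubation was 30 min at room temperature.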

[6] = qHTS assay for small molecule disruptors of the mitochondrial membrane potential (AID 720635)
How it was run: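 Mitochondrial membrane potential tracked with Mito-MPS dye, red aggregates (ex 540/em 590 nm) against green monomers (ex 490/em 535 nm). Compound treatment 1 hr at 37C, dye 30 min in HepG2.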

[7] = qHTS assay to test for compound auto fluorescence at 590 nm (red) in HepG2 cells (AID 720674)
How it was run: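 Red autofluorescence (Ex/Em 540/590 nm, Rose Bengal sodium equivalents) was measured in HepG2 cells, 2,000 per well in MEM plus 10% FBS, plated overnight at 37 C. Readings were taken 1 hr after adding 23 nL compound or DMSO, at 37 C and 5% CO2.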

[8] = qHTS assay to test for compound auto fluorescence at 535 nm (green) in HepG2 cells (AID 720675)
[9] = qHTS assay to test for compound auto fluorescence at 590 nm (red) in HEK293 cells (AID 720679)
How it was run: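 HEK293 cells (2,000/well, medium with 10% dialyzed FBS) attached for 4-5 hr at 37C, received 23 nL compound and were incubated overnight at 37C, 5% CO2. Red fluorescence was then read at 540/590nm Ex/Em, referenced to Rose Bengal sodium.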

[10] = qHTS assay to test for compound auto fluorescence at 460 nm (blue) in HEK293 cells (AID 720678)
How it was run: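 HEK293 cells (2,000 per well, medium with 10% dialyzed FBS) attached for 4-5 hr at 37C, then received compound and stood overnight at 37C, 5% CO2. Blue fluorescence was read at Ex/Em 405/460 nm and expressed relative to triamterene.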
% is set by controls: 0 for no effect and ±100 for the full control effect.

O=C(CO)[C@@H](O)[C@H](O)[C@@H](O)CO
inactive: Potency [1] | Potency [2] | Potency [3] | Potency [4] | outcome [5] | Potency [6] | outcome [7] | outcome [8] | outcome [9]

C[C@@H]1C[C@H]2[C@@H]3C[C@H](F)C4=CC(=O)C(Cl)=C[C@]4(C)[C@@]3(F)[C@@H](O)C[C@]2(C)[C@@]1(O)C(=O)CO
inactive: Potency [1] | Potency [2] | Potency [3] | Potency [4] | outcome [5] | outcome [7] | outcome [8] | outcome [10] | outcome [9]

[O-][n+]1cccc(CO)c1
inactive: Potency [1] | Potency [2] | Potency [3] | Potency [4] | outcome [5] | Potency [6] | outcome [7] | outcome [10]

COc1ccc2cc1Oc1cc3c(cc1OC)CC[N+](C)(C)[C@H]3Cc1ccc(cc1)Oc1c(OC)c(OC)cc3c1[C@@H](C2)[N+](C)(C)CC3
inactive: Potency [1] | Potency [2] | Potency [3] | Potency [4] | outcome [5] | Potency [6] | outcome [7] | outcome [10]

C[N+](C)(C)CCCCCCCCCC[N+](C)(C)C
inactive: Potency [1] | Potency [2] | Potency [3] | Potency [4] | outcome [5] | outcome [7] | outcome [8] | outcome [10]

Cc1ccnc(NS(=O)(=O)c2ccc(N)cc2)n1
inactive: Potency [1] | Potency [2] | Potency [3] | Potency [4] | outcome [5] | Potency [6] | fluorescence, relative to Rose Bengal [7] 0.0946% [at 18.6 µM] | fluorescence, % of triamterene [10] 0.0233% [at 18.6 µM] | fluorescence, % of fluorescent control [9] 0.0091% [at 18.6 µM]

CO/N=C(\C(=O)N[C@@H]1C(=O)N2C(C(=O)O)=C(CSc3nc(=O)c(O)nn3C)CS[C@H]12)c1csc(N)n1
inactive: Potency [1] | Potency [2] | Potency [3] | Potency [4] | outcome [5] | Potency [6] | outcome [7] | outcome [10] | outcome [9]

CCOC(=O)c1ccccc1
inactive: Potency [1] | Potency [2] | Potency [3] | Potency [4] | outcome [5] | Potency [6] | outcome [7] | outcome [8] | outcome [9]

CC(=O)Nc1ccc(OCC(O)CNC(C)C)cc1 (stereo not drawn)
inactive: Potency [1] | Potency [2] | Potency [3] | Potency [4] | outcome [5] | outcome [7] | outcome [8] | outcome [10] | outcome [9]

CC1OC1C1CCC2(C)OC2C1 (stereo not drawn)
inactive: Potency [1] | Potency [2] | Potency [3] | Potency [4] | outcome [5] | outcome [7] | outcome [8] | outcome [10]

CC(C)(C#N)Nc1nc(Cl)nc(NC2CC2)n1
inactive: Potency [1] | Potency [2] | Potency [3] | Potency [4] | outcome [5] | Potency [6] | outcome [7] | outcome [8] | outcome [9]

Cc1ccc(C(=O)c2ccc(CC(=O)O)n2C)cc1
inactive: Potency [1] | Potency [2] | Potency [3] | Potency [4] | outcome [5] | fluorescence, relative to Rose Bengal [7] 0.352% [at 18.6 µM] | fluorescence, % of fluorescein control [8] 0.0458% [at 18.6 µM]

CN(C)C(=O)Oc1cccc([N+](C)(C)C)c1
inactive: Potency [1] | Potency [2] | Potency [3] | Potency [4] | outcome [5] | outcome [7] | outcome [8] | outcome [10] | outcome [9]

CCOC(=O)c1cnc2c(cnn2CC)c1NN=C(C)C
inactive: Potency [1] | Potency [2] | Potency [3] | Potency [4] | outcome [5] | outcome [7] | outcome [8] | outcome [10] | outcome [9]

C=C(C)C(=O)OCCOCCOCCOCCOC(=O)C(=C)C
inactive: Potency [1] | Potency [2] | Potency [3] | Potency [4] | outcome [5] | outcome [7] | outcome [8] | outcome [10] | outcome [9]

CC(N)C12CC3CC(CC(C3)C1)C2 (stereo not drawn)
inactive: Potency [1] | Potency [2] | Potency [3] | Potency [4] | outcome [5] | outcome [7] | outcome [8]

CCCCCC(=O)OCCc1ccccc1
inactive: Potency [1] | Potency [2] | Potency [3] | Potency [4] | outcome [5] | outcome [7] | outcome [8] | outcome [10] | outcome [9]

CCCCCCCCCCCCSC
inactive: Potency [1] | Potency [2] | Potency [3] | Potency [4] | outcome [5] | outcome [7] | outcome [8] | outcome [10] | outcome [9]

CCCCCCCC1CCCC1=O (stereo not drawn)
inactive: Potency [1] | Potency [2] | Potency [3] | Potency [4] | outcome [5] | outcome [7] | outcome [8] | outcome [10] | outcome [9]

Cc1ccc(C(=O)c2ccccc2)cc1
inactive: Potency [1] | Potency [2] | Potency [3] | Potency [4] | outcome [5] | outcome [7] | outcome [8] | outcome [10] | outcome [9]

Cc1cc(C)c(N=Nc2c(O)c(S(=O)(=O)O)cc3cc(S(=O)(=O)O)ccc23)cc1C
inactive: activation [1] -4.32% [at 8.3 µM] | activation [2] 1.99% [at 8.08 µM] | activity change, negative = cytotoxicity [3] 11.3% [at 8.08 µM] | activity, negative = cytotoxicity [4] -13.8% [at 8.08 µM] | activity change, negative = cytotoxicity [5] -3.07% [at 8.08 µM] | fluorescence, relative to Rose Bengal [7] 0.0524% [at 9.17 µM] | fluorescence, % of fluorescein control [8] -0.0414% [at 9.17 µM] | fluorescence, % of triamterene [10] -0.0938% [at 9.17 µM] | fluorescence, % of fluorescent control [9] -0.166% [at 9.17 µM]

CCC1C(=O)OCC1Cc1cncn1C (stereo not drawn)
inactive: Potency [1] | Potency [2] | Potency [3] | Potency [4] | outcome [5] | Potency [6] | outcome [7] | outcome [10] | outcome [9]

CCOc1ccccc1OCC
inactive: Potency [1] | Potency [2] | Potency [3] | Potency [4] | outcome [5] | Potency [6] | outcome [7] | outcome [8] | outcome [9]

C[N+](C)(CCOc1ccccc1)Cc1cccs1
inactive: Potency [1] | Potency [2] | Potency [3] | Potency [4] | outcome [5] | Potency [6] | outcome [7] | outcome [9]

CCCc1ncc(C[n+]2ccccc2C)c(N)n1
inactive: Potency [1] | Potency [2] | Potency [3] | Potency [4] | outcome [5] | fluorescence, relative to Rose Bengal [7] -0.079% [at 18.6 µM] | fluorescence, % of fluorescein control [8] 0.0061% [at 18.6 µM] | fluorescence, % of triamterene [10] -0.0062% [at 18.6 µM] | fluorescence, % of fluorescent control [9] 0.0217% [at 18.6 µM]

CCCn1cc[n+](C)c1C
inactive: Potency [1] | Potency [2] | Potency [3] | Potency [4] | outcome [5] | outcome [7] | outcome [10]
